Only some compounds are listed: those with a hit (about 12% of all), similar ones and a draw of the others.
Sfp inh: Sfp phosphopantetheinyl transferase inhibition; Potency, µM, inactives show largest response in the series, negative = inhibition, usual class: inhibitors; hit rate 3.5% among 310,000; Biochemical Sfp PPTase activity, qHTS;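 note: the enzyme is Sfp with the accession as filed and its product quenches rhodamine fluorescence; 0% = enzyme reaction without inhibitor and -100% = no enzyme wells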
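Compounds were incubated with enzyme (final 15 nM) for 15 min at room temperature before substrate addition started the reaction. Fluorescence at 525 nm excitation, 598 nm emission was recorded immediately and after 30 minutes.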
BAZ2B inh: blocks human BAZ2B; AID 504333; hit rate 4.4% among 360,000; AlphaScreen BAZ2B-H3K14Ac peptide displacement; Q9UIF8; Potency, µM (top dose mostly 114 µM), for the others: at the highest dose activity change, negative = inhibition, most hits filed as inhibitors; note: % is set by controls: 0 for no effect and ±100 for the full control effect; nearly all actives have a fitted effect of over 60% in size
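Inhibition is scored as reduced AlphaScreen emission. The BAZ2B/b-H3(5-23)K14Ac complex (50 nM each) in PBS pH 7.4, 0.01% Tween-20 meets compound (up to 110 uM) for 30 min at RT before bead addition.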
HP1b binding inh: inhibitors of HP1-beta chromodomain binding to methylated histone tails | AlphaScreen HP1-beta / biotin-H3K9me3 peptide binding | hit rate 0.56% among 390,000 | P83916 | Potency, µM (top dose mostly 114 µM), without a hit: at the highest dose activity change, negative = inhibition, actives largely listed as inhibitors; note: nearly all actives have a fitted effect of over 70% in size
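AlphaScreen: HP1-beta (50 nM) preformed 30 min with biotin-H3(1-18)K9me3 peptide (50 nM) in PBS pH 7.4, 0.01% Tween-20. Compound added for 30 min at RT, then streptavidin donor/nickel chelate acceptor beads (10 ug/mL) for 30 min.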
JMJD2A Tudor inh: blocks the human JMJD2A Tudor domain; AlphaScreen JMJD2A-Tudor / H3K4me3 peptide binding; O75164; hit rate 4.4% among 390,000; AID 504339; Potency, µM (doses to about 114 µM), inactives show at the highest dose activity change, negative = inhibition, usual class: inhibitors; note: % is set by controls: 0 for no effect and ±100 for the full control effect; nearly all actives have a fitted effect of over 50% in size
PLK1 PBD inh: inhibitors of human PLK1 polo-box domain binding. P53350. Plk1 PBD binding of FITC phosphopeptide, fluorescence polarization. Potency, µM, inactives show max response, negative = inhibition, most hits filed as inhibitors. hit rate 2.8% among 360,000. AID 720504; note: series mostly up to about 57 µM; % is set by controls: 0 for no effect and ±100 for the full control effect; nearly all actives have a fitted effect of over 65% in size
G9a block: blocks human histone lysine methyltransferase G9a; G9a H3K9 monomethylation, AlphaScreen, 2 h; Potency, µM (doses to about 102 µM), for inactives: at the highest dose activity, negative = inhibition, usual class: inhibitors; AID 504332; hit rate 8.8% among 350,000; note: % is set by controls: 0 for no effect and ±100 for the full control effect; nearly all actives have a fitted effect of over 75% in size
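Signal arises when biotinylated H3K9 peptide, once monomethylated, bridges streptavidin donor and antibody-captured acceptor beads. Enzyme at 20 nM was preincubated 15 min with test compounds; peptide 500 nM and SAM 20 uM then reacted for 2 h.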
Starred values were filed as active, the others as inactive; ? = inconclusive; . = not tested or not shown; ! = a repeat was not active; [ ] = remark or other dose. Calls come from the whole dose curve; as a rule, active = well fitted curve in the direction sought with a large enough effect; inconclusive = small, poorly fitted or top-dose-only effect, or another doubt; inactive = no such curve, though single readings can be large; an effect the other way counts as inactive or inconclusive. Potency is the fitted concentration of half-maximal effect.

SMILES | Sfp inh | BAZ2B inh | HP1b binding inh | JMJD2A Tudor inh | PLK1 PBD inh | G9a block
Cc1n(CC(O)COC2CCCCC2)c2ccccc2[n+]1C (stereo not given) | 7% | 6% | 5% | 79µM* | 1% | ?
CCOC(=O)c1[nH]c2ccccc2c1NC(=O)CC(C)C | 15% | -2% | 34% | -15% | -15% | 7%[12.7 µM]
CCOc1ccc(C2=Nn3c(nnc3-c3ccccn3)SC2)cc1 | ? | 20µM* | 46% | 35µM* | -3% | ?
CC(=O)O[C@H]1C(=O)[C@@]2(C)[C@H]([C@H](OC(=O)c3ccccc3)[C@]3(O)C[C@H](OC(=O)[C@H](O)[C@@H](NC(=O)c4ccccc4)c4ccccc4)C(C)=C1C3(C)C)[C@]1(OC(C)=O)CO[C@@H]1C[C@@H]2O | 50µM*! | 10% | 26% | -10% | -15% | 7%[12.7 µM]
COc1ccc(OC)c(CCNC(=O)CCc2nnc3ccc(N4CCOCC4)nn23)c1 | 5% | -37% | 4% | ? | 30µM* | 11%
Cc1ccccc1CN1CCN(C/C=C/c2ccccc2)CC1 | ? | -31% | ? | 3.2µM* | -4% | ?
N/C(=N\OC(=O)c1cccc([N+](=O)[O-])c1)c1ccccn1 | 7% | -12% | 9% | -4% | -4% | ?
COC(=O)C1=C(C)NC(=O)/C1=C\c1cc(C)n(-c2ccccc2)c1C | ? | ? | -15% | ? | 2% | 40µM*
O=S(=O)(O)c1cccc2cccnc12 | . | . | 23% | ? | . | .
CCOc1ccccc1NC(=O)CCCc1nc(-c2ccccc2Cl)no1 | . | 20% | 54% | 28% | . | 22%[59 µM]
Cc1cccc(N2CCN(c3ccc4cc(S(=O)(=O)N5CCCCC5)ccc4n3)CC2)c1C | 5% | -6% | 54% | 2% | -5% | ?
CCC(C(=O)NCc1ccccc1Cl)n1nc(C)c2sc3ccccc3c2c1=O (stereo not given) | . | -5% | 25% | -17% | . | 1%[59 µM]
CCOC(=O)c1cccc(NC(=O)CCn2c(=O)oc3ccccc32)c1 | 12% | 2% | -13% | -10% | 2% | 17%
COC(=O)c1ccc(CNC(=O)C23CC4CC(CC(C4)C2)C3)cc1 | 8% | -4% | 28% | -6% | -1% | 3%
COc1ccc(-c2cc(C(F)(F)F)nc(SCCC(=O)Nc3ccc(OC)c(OC)c3)n2)cc1 | . | -6% | 17% | -10% | . | 4%[59 µM]
CCOc1ccc(C(CC(=O)O)NC(=O)C(c2ccccc2)c2ccccc2)cc1OC (stereo not given) | . | -1% | 47% | -12% | -5% | -12%[12.7 µM]
CCCS(=O)(=O)NC(=O)C1(C)CCCN(C(=O)c2ccc3ccccc3c2)C1 (stereo not given) | . | . | . | . | -6% | .
Cc1cc(S(=O)(=O)Nc2ccc(C(=O)O)cc2)c(C)c(S(=O)(=O)c2ccc(Cl)cc2)c1 | . | 0% | 28% | -6% | . | -4%[59 µM]
COc1cc(-c2nc(-c3ccccc3)c(-c3cccs3)[nH]2)cc(OC)c1OC | 8% | 1% | 21% | -18% | 4% | 24%[12.7 µM]
O=C(O)c1ccc(Cl)c(S(=O)(=O)Nc2ccc(OCc3ccccc3)cc2)c1 | 7% | -13% | 11% | -14% | -4% | 40µM*
COc1ccc(CNC(=O)COC(=O)c2ccc(OCc3c(C)noc3C)cc2)cc1OC | -2% | 9% | ? | ? | 30µM* | 2%[59 µM]
O=C(CCOc1ccccc1)N(Cc1cccnc1)c1nc2c(Cl)cccc2s1 | . | -9% | 21% | -23% | . | ?
COc1ccccc1CCNC(=O)C(=O)c1cn(CC(=O)N2CCOCC2)c2ccccc12 | 8% | -28% | -1% | -25% | 24µM* | .
COc1ccc(CN(C)Cc2c(O)ccc3ccccc23)cc1 | -3% | -2% | 54% | 0% | ? | 18µM*
Cc1ccc(-n2ncc3c(NCCc4ccccc4)ncnc32)cc1Cl | . | 32% | 26% | 22% | . | 24%[59 µM]
SMILES | Sfp inh | BAZ2B inh | HP1b binding inh | JMJD2A Tudor inh | PLK1 PBD inh | G9a block
COc1ccc(CC(=O)Oc2ccc(C)cc2Br)cc1OC | -1% | 50µM* | ? | 22% | -2% | -23%
CC1(C)CC(=O)C2=C(C1)Nc1ccccc1S2 | 0% | ? | -24% | -23% | -26% | 40µM*
CCCCCC(=O)Nc1cccc2ccccc12 | -9% | -8% | 23% | -14% | -11% | -2%[59 µM]
CC(C)(C)c1ccc(-c2n[nH]c(=S)n2-c2ccccc2)cc1 | 16% | 12% | 49% | -20% | -26% | 2.8µM*
Oc1c(C(Nc2ccccn2)c2cccnc2)cc(Cl)c2cccnc12 (stereo not given) | -8% | 11µM* | 0% | 40µM* | ? | 28µM*
Cc1c(C)n(Cc2ccc(F)cc2)c2ccc(C(=O)N3CCN(c4ccc(F)cc4)CC3)cc12 | . | -38% | 14% | ? | . | -43%[59 µM]
O=c1cc(-c2ccc(O)c(O)c2)oc2cc(O)c([C@@H]3O[C@H](CO)[C@@H](O)[C@H](O)[C@H]3O)c(O)c12 | ? | . | 11% | 32µM*! | 3% | .
CN(C)NC1=CC(=[N+]2CCCC2)CC(C)(C)C1 | 8% | -11% | 7% | -18% | -1% | ?
CC1(c2ccc3ccccc3c2)NC(=O)N(CC(=O)NCC(C)(C)N2CCOCC2)C1=O (stereo not given) | . | 6% | 14% | -3% | 5% | 8%
CC(=O)Nc1ccc(S(=O)(=O)NCc2ccc3c(c2)cc(C)n3C)cc1 | -12% | ? | -1% | ? | -4% | 79µM*
CC(=O)Nc1ccc2c(c1)OCCOCCOc1cc(NC(C)=O)ccc1OCCO2 | 11% | -16% | 9% | -14% | -8% | 50µM*
O=C(Nc1cc(S(=O)(=O)Nc2ccc(Cl)cc2)ccc1O)c1ccc(S(=O)(=O)N2CCCCCC2)cc1 | 3.2µM* | ? | -18% | -21% | 12µM* | -115%[59 µM]
CN(C)S(=O)(=O)c1cc(NC(=O)CN2CCOCC2)ccc1Cl | 24% | -5% | -1% | 14µM* | 24µM* | 23%
Cn1c(=O)c2ccccc2n2c(=S)[nH]nc12 | 50µM* | -9% | 79µM* | 3.2µM* | -25% | 6.3µM*
COc1ccc2[nH]c(C)c(C(=O)CN3CCc4cc(OC)c(OC)cc4C3)c2c1 | 16% | 4% | 12% | -30% | -18% | 50µM*
COc1ccc(C2NC3=C(CCCC3)C(C#N)(C#N)C2(C#N)C#N)cc1 (stereo not given) | 56µM* | -35% | . | . | . | 8.9µM*
Cc1ccc(-c2noc(CCC(=O)NCc3ccco3)n2)cc1 | 56µM* | ? | 11% | -15% | -9% | ?
COCn1c2ccccc2c2nnc(C(C)=O)nc21 | 1% | . | . | . | . | .
O=[N+]([O-])c1cc([N+](=O)[O-])c(Oc2cccc3ccccc23)cc1NN1CCCCC1 | . | . | -16% | ? | -3% | .
CN1C(C(=O)c2ccccc2)=C(N)c2ccccc2S1(=O)=O | 10% | -16% | 21% | -26% | 3% | -28%
CN(C)c1ccc(C(CNS(=O)(=O)c2ccccc2)N2CCc3ccccc32)cc1 (stereo not given) | . | 22µM* | ? | 13µM* | . | -33%[12.7 µM]
O=C(CSc1nnc(-c2ccc(O)cc2)o1)c1ccc(Br)cc1 | . | 5% | 17% | -7% | . | -6%[59 µM]
COc1ccc(C(=O)NC(=S)N(C)C2CCCCC2)cc1 | 1% | -37% | 41% | -11% | -24% | 79µM*
CCc1ccc(N=C2NC(=O)CS2)cc1 | 15% | -5% | 21% | -1% | 5% | 15%[0.501 µM]
